# Measurements taken from the supplement of paper PMC8728848.
# The entries come from a sample that favours the strongest signals as a whole.
# B1: PX9961V-pdi-562-26-562 (Parabacteroides distasonis) (protein)
# chain: EIFSEITTDNYYQNSNNIYAALVNNYAKAFSTGWSDARYFLQEVTADQLMIPTRGKHGYNGGEYVRLHEHKWTVEENFVYNGWAAPFQGIALCNNTLSDFENLDFSTFKLTEETKNEYIAELRALRVWNYMFLIDFFRHVPIVTDIEEVKAQSTPLEVFNFMESELLAILPDLPKNRGVSRFDQAGVASILVRLYLNAEKWIGISKYDECEQMAQAILDGKYGEYSIDPDYRGPFRSGINGYRSKENIMEFAIKKNYFEASWLYNMWMHYQDRYSLDNDWQGWNGGNLAPSRDLYGNLYQDKLGMPFEKFPDGDIRKKAFRVISNDGDYEGFFLMGTQYKFDYEKGYGFTDEVITGTEEYNGKPLVYVDQVGRFSEGETGLAKGSHVIYGEENTGYRLIKFPWLPQSKDLFQMNSIPEIRLAEIYYSLAECKYRSGDKIGAARLLDVVRKRYYKAEDWSKFSYESNISKLTDDEFVDELGREFIGERHRRIDLIRWNRFSEGAWWDKTPDATNQDVFPIPYRALNANPLLKQTTAGF
# Assays:
# Assay in all cases: glycan array binding signal (z-score within array); higher = stronger binding
# Settings in all cases: glycan notation: IUPAC condensed, linker removed
# [1] = target: Fuc(a1-2)Gal(b1-3)GlcNAc(b1-3)GalNAc
# How it was run: (§1)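 Negative Z-scores can be read as non-binding. The Z-score is calculated within each array and then averaged across arrays of one protein sequence at different concentrations or buffers and across linkers. Arrays, 3228 in all, were curated from the Consortium for Functional Glycomics database and kept only where the protein sequence was available.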
# [2] = target: Fuc(a1-2)Gal(b1-3)GlcNAc(b1-3)[Fuc(a1-2)Gal(b1-3)GlcNAc(b1-6)]GalNAc
# How it was run: as §1
# [3] = target: Fuc(a1-2)Gal(b1-4)GlcNAc(b1-2)[Fuc(a1-2)Gal(b1-4)GlcNAc(b1-4)]Man(a1-3)[Fuc(a1-2)Gal(b1-4)GlcNAc(b1-2)Man(a1-6)]Man(b1-4)GlcNAc(b1-4)GlcNAc
# How it was run: as §1
# [4] = target: Fuc(a1-2)Gal(b1-4)[Fuc(a1-3)]GlcNAc(b1-2)[Fuc(a1-2)Gal(b1-4)[Fuc(a1-3)]GlcNAc(b1-4)]Man(a1-3)[Fuc(a1-2)Gal(b1-4)[Fuc(a1-3)]GlcNAc(b1-2)Man(a1-6)]Man(b1-4)GlcNAc(b1-4)GlcNAc
# How it was run: as §1
# [5] = target: Fuc(a1-2)[Gal(a1-3)]Gal(b1-3)GlcNAc(b1-2)Man(a1-3)[Fuc(a1-2)[Gal(a1-3)]Gal(b1-3)GlcNAc(b1-2)Man(a1-6)]Man(b1-4)GlcNAc(b1-4)GlcNAc
# How it was run: as §1
# [6] = target: Fuc(a1-2)[Gal(a1-3)]Gal(b1-4)Glc
# How it was run: as §1
# [7] = target: Fuc(a1-2)[Gal(a1-3)]Gal(b1-4)GlcNAc(b1-2)Man
# How it was run: as §1
# [8] = target: Fuc(a1-2)[Gal(a1-3)]Gal(b1-4)GlcNAc(b1-2)Man(a1-3)[Fuc(a1-2)[Gal(a1-3)]Gal(b1-4)GlcNAc(b1-2)Man(a1-6)]Man(b1-4)GlcNAc(b1-4)GlcNAc
# How it was run: as §1
# [9] = target: Fuc(a1-2)[GalNAc(a1-3)]Gal(b1-3)GlcNAc(b1-2)Man(a1-3)[Fuc(a1-2)[GalNAc(a1-3)]Gal(b1-3)GlcNAc(b1-2)Man(a1-6)]Man(b1-4)GlcNAc(b1-4)GlcNAc
# How it was run: as §1
# [10] = target: Fuc(a1-2)[GalNAc(a1-3)]Gal(b1-4)GlcNAc(b1-2)Man(a1-3)[Fuc(a1-2)[GalNAc(a1-3)]Gal(b1-4)GlcNAc(b1-2)Man(a1-6)]Man(b1-4)GlcNAc(b1-4)GlcNAc
# How it was run: as §1
# [11] = target: Fuc(a1-2)[GalNAc(a1-3)]Gal(b1-4)[Fuc(a1-3)]GlcNAc
# How it was run: as §1
# [12] = target: Fuc(a1-2)[GalNAc(a1-3)]Gal(b1-4)[Fuc(a1-3)]GlcNAc(b1-3)GalNAc
# How it was run: as §1
# Fuc(a1-3)GlcNAc = target: Fuc(a1-3)GlcNAc
# How it was run: as §1
# [13] = target: Fuc(a1-3)[Gal(b1-4)]GlcNAc6S
# How it was run: as §1
# Fuc(a1-4)GlcNAc = target: Fuc(a1-4)GlcNAc
# How it was run: as §1
# Fuc(b1-3)GlcNAc = target: Fuc(b1-3)GlcNAc
# How it was run: as §1
# Gal(a1-3)Gal = target: Gal(a1-3)Gal
# How it was run: as §1
# [14] = target: Gal(a1-3)Gal(b1-3)GlcNAc(b1-2)Man(a1-3)[Gal(a1-3)Gal(b1-3)GlcNAc(b1-2)Man(a1-6)]Man(b1-4)GlcNAc(b1-4)GlcNAc
# How it was run: as §1
# [15] = target: Gal(a1-3)Gal(b1-3)[Fuc(a1-4)]GlcNAc(b1-2)Man(a1-3)[Gal(a1-3)Gal(b1-3)[Fuc(a1-4)]GlcNAc(b1-2)Man(a1-6)]Man(b1-4)GlcNAc(b1-4)GlcNAc
# How it was run: as §1
# Gal(a1-3)Gal(b1-4)GlcNAc = target: Gal(a1-3)Gal(b1-4)GlcNAc
# How it was run: as §1
# Gal(a1-4)Gal(b1-4)Glc = target: Gal(a1-4)Gal(b1-4)Glc
# How it was run: as §1
# Gal(b1-3)GalNAc = target: Gal(b1-3)GalNAc
# How it was run: as §1
# [16] = target: Gal(b1-3)GlcNAc(b1-2)Man(a1-3)[Gal(b1-3)GlcNAc(b1-2)Man(a1-6)]Man(b1-4)GlcNAc(b1-4)[Fuc(a1-6)]GlcNAc
# How it was run: as §1
# [17] = target: Gal(b1-3)GlcNAc(b1-3)Gal(b1-4)GlcNAc(b1-3)Gal(b1-4)GlcNAc(b1-2)[Gal(b1-3)GlcNAc(b1-3)Gal(b1-4)GlcNAc(b1-3)Gal(b1-4)GlcNAc(b1-6)]Man(a1-6)[Gal(b1-3)GlcNAc(b1-3)Gal(b1-4)GlcNAc(b1-3)Gal(b1-4)GlcNAc(b1-2)Man(a1-3)]Man(b1-4)GlcNAc(b1-4)[Fuc(a1-6)]GlcNAc
# How it was run: as §1
# [18] = target: Gal(b1-3)[Fuc(a1-4)]GlcNAc(b1-6)GalNAc
# How it was run: as §1
# [19] = target: Gal(b1-4)GlcNAc(b1-3)Gal(b1-4)GlcNAc(b1-2)Man(a1-3)[Gal(b1-4)GlcNAc(b1-3)Gal(b1-4)GlcNAc(b1-2)Man(a1-6)]Man(b1-4)GlcNAc(b1-4)[Fuc(a1-6)]GlcNAc
# How it was run: as §1
# [20] = target: Gal(b1-4)GlcNAc(b1-3)Gal(b1-4)GlcNAc(b1-2)[Gal(b1-4)GlcNAc(b1-3)Gal(b1-4)GlcNAc(b1-6)]Man(a1-6)[Gal(b1-4)GlcNAc(b1-3)Gal(b1-4)GlcNAc(b1-2)Man(a1-3)]Man(b1-4)GlcNAc(b1-4)GlcNAc
# How it was run: as §1
# [21] = target: Gal(b1-4)GlcNAc(b1-3)Gal(b1-4)GlcNAc(b1-3)Gal(b1-4)GlcNAc(b1-2)Man(a1-3)[Gal(b1-4)GlcNAc(b1-3)Gal(b1-4)GlcNAc(b1-3)Gal(b1-4)GlcNAc(b1-2)Man(a1-6)]Man(b1-4)GlcNAc(b1-4)GlcNAc
# How it was run: as §1
binder,measurement,setting,value
B1,glycan array binding signal (z-score),[1],-0.58
same,glycan array binding signal (z-score),[2],2.04
same,glycan array binding signal (z-score),[3],-0.54
same,glycan array binding signal (z-score),[4],-0.424
same,glycan array binding signal (z-score),[5],-0.108
same,glycan array binding signal (z-score),[6],-0.228
same,glycan array binding signal (z-score),[7],-0.182
same,glycan array binding signal (z-score),[8],3.45
same,glycan array binding signal (z-score),[9],-0.21
same,glycan array binding signal (z-score),[10],4.28
same,glycan array binding signal (z-score),[11],-0.369
same,glycan array binding signal (z-score),[12],7.22
same,glycan array binding signal (z-score),Fuc(a1-3)GlcNAc,-0.508
same,glycan array binding signal (z-score),[13],0.861
same,glycan array binding signal (z-score),Fuc(a1-4)GlcNAc,-0.596
same,glycan array binding signal (z-score),Fuc(b1-3)GlcNAc,-0.328
same,glycan array binding signal (z-score),Gal(a1-3)Gal,0
same,glycan array binding signal (z-score),[14],2.03
same,glycan array binding signal (z-score),[15],3.94
same,glycan array binding signal (z-score),Gal(a1-3)Gal(b1-4)GlcNAc,0.068
same,glycan array binding signal (z-score),Gal(a1-4)Gal(b1-4)Glc,-0.099
same,glycan array binding signal (z-score),Gal(b1-3)GalNAc,-0.185
same,glycan array binding signal (z-score),[16],5.1
same,glycan array binding signal (z-score),[17],4.46
same,glycan array binding signal (z-score),[18],6.13
same,glycan array binding signal (z-score),[19],4.04
same,glycan array binding signal (z-score),[20],4.58
same,glycan array binding signal (z-score),[21],4.36
